The sample as a whole holds a higher share of hits than the screen did.
Dicer inh: blocks human Dicer maturation of pre-miR-21. Q9UPY3. cat-ELCCA pre-miR-21 Dicer processing, chemiluminescence; hits give high values. z-score at 25 µM. actives 6% (n = 47,000); in the data active means z-score above about 3, passing the limit was not always enough;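 further: higher signal means more uncleaved substrate so more Dicer inhibition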
Target sequence (Q9UPY3 whole entry, looked up): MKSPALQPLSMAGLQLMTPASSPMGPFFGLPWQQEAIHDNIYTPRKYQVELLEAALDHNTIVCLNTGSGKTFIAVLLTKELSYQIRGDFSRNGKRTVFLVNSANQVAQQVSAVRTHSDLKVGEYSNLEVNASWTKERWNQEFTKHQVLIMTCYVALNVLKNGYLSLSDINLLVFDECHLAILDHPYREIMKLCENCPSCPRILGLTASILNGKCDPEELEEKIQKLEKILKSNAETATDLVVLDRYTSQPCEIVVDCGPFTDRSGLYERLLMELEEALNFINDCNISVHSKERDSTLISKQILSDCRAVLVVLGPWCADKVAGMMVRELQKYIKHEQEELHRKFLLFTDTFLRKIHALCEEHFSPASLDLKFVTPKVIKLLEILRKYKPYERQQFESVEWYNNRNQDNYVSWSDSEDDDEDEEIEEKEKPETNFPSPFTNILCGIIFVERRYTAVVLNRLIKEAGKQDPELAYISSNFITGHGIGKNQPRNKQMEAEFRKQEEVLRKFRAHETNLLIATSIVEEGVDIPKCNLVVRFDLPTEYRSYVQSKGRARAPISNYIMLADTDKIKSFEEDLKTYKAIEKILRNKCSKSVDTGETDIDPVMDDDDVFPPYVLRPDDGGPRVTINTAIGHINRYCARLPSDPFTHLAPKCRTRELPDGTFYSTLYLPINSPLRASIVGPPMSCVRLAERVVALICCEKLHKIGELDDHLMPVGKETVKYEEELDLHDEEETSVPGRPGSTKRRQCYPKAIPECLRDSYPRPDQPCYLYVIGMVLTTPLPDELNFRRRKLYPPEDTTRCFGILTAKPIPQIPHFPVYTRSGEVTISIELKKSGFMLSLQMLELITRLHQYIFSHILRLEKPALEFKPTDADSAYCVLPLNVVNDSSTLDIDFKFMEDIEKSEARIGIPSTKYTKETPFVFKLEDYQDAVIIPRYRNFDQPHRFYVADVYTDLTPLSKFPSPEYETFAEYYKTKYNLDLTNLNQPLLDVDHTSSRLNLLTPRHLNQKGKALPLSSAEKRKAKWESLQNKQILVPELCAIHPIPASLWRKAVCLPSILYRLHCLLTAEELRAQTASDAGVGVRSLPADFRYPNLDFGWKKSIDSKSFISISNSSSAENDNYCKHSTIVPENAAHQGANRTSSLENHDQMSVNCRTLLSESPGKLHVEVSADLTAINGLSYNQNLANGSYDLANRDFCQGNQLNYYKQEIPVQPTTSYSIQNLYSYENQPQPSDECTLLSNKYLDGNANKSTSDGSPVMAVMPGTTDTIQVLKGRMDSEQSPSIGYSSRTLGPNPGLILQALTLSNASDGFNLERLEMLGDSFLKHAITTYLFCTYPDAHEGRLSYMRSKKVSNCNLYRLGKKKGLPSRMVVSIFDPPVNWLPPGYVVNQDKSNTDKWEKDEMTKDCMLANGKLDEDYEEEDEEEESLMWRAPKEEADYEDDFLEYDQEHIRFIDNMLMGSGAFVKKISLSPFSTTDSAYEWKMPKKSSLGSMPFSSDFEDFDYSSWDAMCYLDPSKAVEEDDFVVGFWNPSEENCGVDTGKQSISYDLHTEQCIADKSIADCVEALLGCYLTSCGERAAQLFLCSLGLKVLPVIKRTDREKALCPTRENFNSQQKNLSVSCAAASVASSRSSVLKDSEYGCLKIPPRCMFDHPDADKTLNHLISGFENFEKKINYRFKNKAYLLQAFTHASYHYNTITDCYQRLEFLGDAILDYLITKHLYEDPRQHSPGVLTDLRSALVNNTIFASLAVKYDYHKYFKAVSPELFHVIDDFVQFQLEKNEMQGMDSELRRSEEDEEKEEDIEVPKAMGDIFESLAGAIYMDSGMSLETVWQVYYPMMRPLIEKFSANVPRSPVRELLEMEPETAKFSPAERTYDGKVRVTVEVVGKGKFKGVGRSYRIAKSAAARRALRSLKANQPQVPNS
Of the large screens only hits and unclear results are named; the others gave an inactive call.

Cc1c(C)c(C)c2[nH]c(-c3ccc4c(c3)OCO4)nc2c1C	none
CCOC(=O)CSc1nc(-c2ccccc2)cn1-c1ccccc1	none
COC(OC)c1nc(SCC(=O)Nc2cccc(Cl)c2)ncc1C(=O)O	none
O=C(Nc1ccc(F)cc1)Nc1nc2ccccc2s1	none
Cc1cc2n(n1)C(c1ccc(N(C)C)cc1)Nc1c(C)cccc1-2 (stereo unspecified)	Dicer inh 6
Cc1ccc(S(=O)(=O)c2ccc(Cl)cc2)cc1S(=O)(=O)NCc1ccco1	none
Cc1ccc(CNCCN2CCOCC2)s1	none
CC(C)(C)/C=N/NC(=O)CNS(=O)(=O)c1cccc2nsnc12	none
CCOC(=O)C1C(=O)CC(C)(O)C(C(=O)OCC)C1c1ccc(Cl)cc1 (stereo unspecified)	none
CC(C)c1ccc(NC(=O)CSc2n[nH]c(=O)n2-c2ccccc2)cc1	none
CN(C)c1ccc(/C=C2\C(=O)ON=C2c2ccccc2)cc1C#N	none
Cc1nn(C(=O)c2sc3ccccc3c2Cl)c(C)c1Cl	none
O=C(NCC1CCCO1)C1Sc2nnc(-c3ccccc3)n2NC1c1ccccc1 (stereo unspecified)	none
COc1ccc(Br)cc1/C=C/c1[nH]c(=O)[nH]c(=O)c1[N+](=O)[O-]	none
COc1ccc(-c2oc3ccccc3c(=O)c2OS(=O)(=O)c2cc(Cl)ccc2Cl)cc1	none
CC1=C(C(=O)OC2CCCCC2)C(c2ccc(N(C)C)cc2)C2=C(CCCC2=O)N1 (stereo unspecified)	none
c1ccc(N2CCN(CCNc3ncnc4nc[nH]c34)CC2)cc1	none
CC(C)NC(=O)c1cc2n(n1)C(C(F)(F)F)CC(c1ccc(Br)cc1)N2 (stereo unspecified)	none
COC(=O)c1ccsc1NC(=O)CN1CCN(S(=O)(=O)c2ccc(C)cc2)CC1	none
O=S(=O)(c1ccc(-c2ccno2)s1)N(Cc1ccccn1)Cc1ccccn1	none
CCOC(=O)c1sc2nc(C)cc(C)c2c1N(C(C)=O)C(C)=O	Dicer inh 3.4
CCc1cc(-c2[nH]ncc2-c2ccc(OC)cc2)c(O)cc1O	none
CCSc1nc(N2CCCC2)c2c(c1C#N)CC(C)(C)OC2	none
Oc1ccccc1-c1nc(/C=C/c2ccc(Cl)cc2)no1	Dicer inh 6.7
O=c1[nH]c2cc(Cl)ccc2c(-c2ccccc2)c1Sc1nnnn1-c1ccccc1	none
CS(=O)(=O)N1N=C(c2c(-c3ccccc3)c3cc(Cl)ccc3[nH]c2=O)CC1c1ccccc1F (stereo unspecified)	none
CCOc1nc(-c2ccc(OC)cc2)ccc1-c1noc(CC)n1	none
COc1ccc(N=CC2=C(Cl)c3cc(F)ccc3OC2)cc1	none
CCN(CC)c1ccc2c(c1)OC(N)=C(C#N)C2c1ccc(Cl)cc1 (stereo unspecified)	none
CN(C)S(=O)(=O)n1nc(/C=C/c2ccccc2Cl)nc1-c1ccccc1O	Dicer inh 8.11
O=C(Nc1cc(Cl)ccc1O)c1cccs1	none
CC1=CCC2C(=O)N(c3ccc(N4CCOCC4)cc3)C(=O)C2C1 (stereo unspecified)	none
O=S(=O)(Nc1nc(SCc2ccc(Cl)cc2)n[nH]1)c1ccc(F)cc1	none
Cc1nc(N2CCOCC2)[nH]c(=O)c1Cc1c(F)cccc1Cl	none
OCc1ccccc1CN1CCOCC1	none
O=C(CSc1nc(-c2ccc(Cl)cc2)[nH]c(=O)n1)Nc1ccc(Cl)cc1	none
Cc1cc(C)nc(NC2=NCC(=O)N2c2ccc(C)c(Cl)c2)n1	none
Nc1nnc(-c2ccc(Cl)cc2)s1	Dicer inh 8.7
C=CCN1C(=O)C(O)(CC(=O)c2cccc(Br)c2)c2ccccc21 (stereo unspecified)	none
Cc1csc2sc(-c3ccnc(SCc4ccccc4)n3)c(C)c12	none
CCOc1cc(C2C(C#N)=C(N)Oc3c2ccc2ccccc32)ccc1O (stereo unspecified)	Dicer inh 7.19
COc1ccc(NC(=O)CC2C(=O)Nc3c2c(=O)n(C)c(=O)n3C)cc1 (stereo unspecified)	none
Nc1cc(=O)[nH]c(SCc2c(Cl)cccc2Cl)n1	none
CCOC(=O)C(C)Oc1ccc2c(=O)c(Oc3cc(C)cc(C)c3)coc2c1 (stereo unspecified)	none
O=C(O)/C=C/c1ccc(O)c(O)c1	none
COc1ccc(-c2c(C(F)(F)F)nn(C)c2NC(=O)C(C)(C)C)cc1	none
O=C(On1c(-c2ccccc2)nc2ccccc2c1=O)c1ccccc1Cl	none
Cn1c2c(c(=O)n(C)c1=O)C(c1ccc(OC(=O)c3ccccc3)cc1)C1=C(N2)c2ccccc2C1=O (stereo unspecified)	Dicer inh 7.1
CC(C)Cc1ccc(C(=O)/C=C/N(C)C)cc1	none
O=C1c2ccccc2C(=O)N1CN1CCSCC1	none
C#CCOC(=O)CCCN1C(=O)c2cccc3cccc(c23)C1=O	none
Cc1cc(C)n2c(SC3CCCCC3NS(=O)(=O)c3ccccc3)nnc2n1 (stereo unspecified)	none
CCCNc1nc2c(c(=O)[nH]c(=O)n2C)n1CCO	none
Clc1ccc(-c2nnc3sc(-c4cccs4)nn23)cc1	none
COC(=O)CCCN1C(=O)NC2NC(=O)NC21 (stereo unspecified)	none
Cc1ccc(Cl)c(OCC(O)Cn2cnc3ccccc32)c1 (stereo unspecified)	none
CCOC(=O)C(=CNc1cc(C(F)(F)F)cc(C(F)(F)F)c1)C(=O)OCC	none
O=C(Nc1ccc(F)cc1)c1sc2ccccc2c1Cl	none
CCN(CC)CCn1c(NCc2ccco2)nc2ccccc21	Dicer inh 3.8
Cc1ccc(C(c2ccc(C)o2)c2ccccc2O)o1	Dicer inh 5.3
CC1(C)CC(=O)C2=C(C1)NC1=C(C(=O)CC(C)(C)C1)C2c1ccccc1	none
COc1ccc(C(=O)CSc2n[nH]c(-c3ccco3)n2)cc1	none
CC(=O)OC1CCC2=C3CCC4(C)CCCC4C3CC(OC(C)=O)C2(C)C1 (stereo unspecified)	none
CSC(=Nc1ccc(Cl)cc1)N(C)C	none
COC(=O)c1c(C(=O)OC)c2n(c1C)CSC2	none
COc1ccc(OC)c(C2Oc3ccccc3C3CC(c4ccccc4O)=NN32)c1 (stereo unspecified)	Dicer inh 6
CCCC(=O)N(c1ccc2oc(=O)sc2c1)S(=O)(=O)c1ccc(OC)cc1	none
COc1ccc(C2CC(=O)C3=C(C2)Nc2ccccc2NC3c2ccc(SC)cc2)cc1OC (stereo unspecified)	Dicer inh 5.2
CCN(CC)CCCNC(=O)c1sc2ccccc2c1Cl	none
CC(C)(C)C1=CC(O)n2c(nc3ccccc32)S1 (stereo unspecified)	none
CC(C)(C)NC(=S)N/N=C\c1[nH]ncc1Cl	Dicer inh 5
Nc1cc(NC(=O)c2ccccc2O)ccc1Cl	Dicer inh 5.6
O=C(c1ccncc1)N(c1ccc2oc(=O)sc2c1)S(=O)(=O)c1cccs1	Dicer inh 5.5
COc1ccc(C2Nc3ccccc3NC3=C2C(=O)CC(c2cccs2)C3)cc1Br (stereo unspecified)	none
Cn1cc(-c2ccccc2)c(C(F)(F)F)n1	none

Bioassay records (PubChem BioAssay)
